Sampled rows, rich in hits. Any-hit rate of the full collection: about 2.9%.
B2AR arrestin = qHTS assay of beta-arrestin-biased ligands of beta2-adrenergic receptor. Beta-2 adrenergic receptor (Homo sapiens), P07550. beta-arrestin recruitment to beta2AR, cell-based reporter. Potency, µM (highest dose often 46.1 µM), without a hit: top-dose activation, actives largely listed as activators. 0.02% of 330,000 active. AID 492947, 2010;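 also: potency is read from the fitted curve at half-maximal effect; 0% = DMSO controls and full agonism = EC100 isoproterenol or metaproterenol; nearly all actives have a fitted effect of over 65% in size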
DRD3 antagonist = qHTS of D3 Dopamine Receptor Antagonist: qHTS; D(3) dopamine receptor (Homo sapiens), P35462; D3R cells, DiscoveRx beta-arrestin luminescence, antagonist mode; hits give low values; max response, negative = inhibition, %; 2.5% of 360,000 active; in the data active = max response below about -50%; inconclusive = no clear call, values can overlap the other calls; also: % is scaled to controls: 0 for no effect and ±100 for the full control effect
Target sequence (P35462 whole entry, looked up): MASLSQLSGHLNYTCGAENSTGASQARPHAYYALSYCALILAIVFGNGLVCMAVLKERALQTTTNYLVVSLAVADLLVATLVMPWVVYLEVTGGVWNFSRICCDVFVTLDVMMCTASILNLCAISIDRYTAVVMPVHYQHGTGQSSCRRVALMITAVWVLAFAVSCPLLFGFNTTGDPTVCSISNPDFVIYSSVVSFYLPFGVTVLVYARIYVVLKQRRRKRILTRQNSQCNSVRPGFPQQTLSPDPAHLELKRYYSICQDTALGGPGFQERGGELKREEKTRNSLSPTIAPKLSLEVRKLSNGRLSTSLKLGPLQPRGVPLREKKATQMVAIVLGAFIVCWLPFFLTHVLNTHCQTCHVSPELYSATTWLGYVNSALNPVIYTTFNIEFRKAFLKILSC
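Cells plated overnight at 1500 cells/well, then exposed to library compounds with dopamine controls for 90 minutes at 37 degrees C. DiscoveRx reagent added for 30–60 minutes at room temperature; luminescence read, quantitative HTS format.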
mIDH1 inhibitor = qHTS for Inhibitors of mutant isocitrate dehydrogenase 1 (IDH1): qHTS; Isocitrate dehydrogenase [NADP] cytoplasmic (Homo sapiens), O75874; IDH1-R132H enzyme, NADPH consumption, diaphorase/resazurin fluorescence; Potency, µM (highest dose often 76.6 µM), for inactives: top-dose activity change, negative = inhibition, hits mostly inhibitors; 0.093% of 390,000 active; AID 602179, 2012; also: potency is read from the fitted curve at half-maximal effect; % is scaled to controls: 0 for no effect and ±100 for the full control effect; nearly all actives have a fitted effect of over 65% in size
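IDH1-R132H (0.5 ug/mL dispensed) in pH 7.5 Tris buffer was preincubated 30 min with compound, then given a substrate mix of 0.016 mM NADPH and 2 mM alpha-KG for 80 min at room temperature; remaining NADPH was read by diaphorase/resazurin fluorescence.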
D3 ag = qHTS of D3 Dopamine Receptor Agonist: qHTS; max activation, %; D3R DiscoveRx beta-arrestin cells, luminescence, 90 min; 0.58% of 410,000 active; in the data active = max activation above about 30%; also: 0% is about no effect
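Agonist mode: compounds and dopamine controls were applied to plated cells for 90 min at 37 degrees C after an overnight attachment at 1500 cells/well. Luminescent read-out followed 30 - 60 minutes at room temperature with DiscoveRx detection reagent.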
Integrin act MD = qHTS for Activators of Integrin-Mediated Alleviation for Muscular Dystrophy. 0.064% of 350,000 active. Potency, µM (top dose mostly 38.3 µM), for the others: at the highest dose activation, hits mostly activators. alpha7betagal myoblasts, beta-gal FDG fluorescence, 48 h. AID 624291, 2012;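 also: potency is read from the fitted curve at half-maximal effect; 100% = response of the positive control SU9516; nearly all actives have a fitted effect of over 60% in size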
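alpha7betagal+/- myoblasts (passage 13, 250/well) treated 48 h at 37C with compounds at 1:260 dilution of DMSO stock. Lysed, then beta-galactosidase activity read as FDG fluorescence (ex 480/em 540) after 30 min, with pre-read for autofluorescence.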
The depositor's hits bear a star; ! = repeats disagree; [ ] = another dose, or the depositor's remark. Unless noted, calls follow the shape of the dose curve; as a rule, active = well fitted curve in the direction sought with a large enough effect; inconclusive = small, poorly fitted or top-dose-only effect, or another doubt; inactive = no such curve, though single readings can be large; an effect the other way counts as inactive or inconclusive.

For CC(C)c1cc(C(=O)NNC(=S)NC2CCCCC2)cs1 the results were B2AR arrestin 0%, DRD3 antagonist -53*, mIDH1 inhibitor -9%, D3 ag -20 and Integrin act MD -9%.
Cc1ccccc1NC(=O)/C(=C/c1cccs1)NC(=O)c1ccco1 was read as B2AR arrestin 0%, DRD3 antagonist -12, mIDH1 inhibitor 1%, D3 ag -11 and Integrin act MD -14%.
COc1ccccc1N1CCN(S(=O)(=O)c2cc(C(=O)Nc3ccc(Oc4ccccc4)cc3)ccc2F)CC1 was read as mIDH1 inhibitor 4% and D3 ag -11.
`Cc1c(NC(=O)c2ccc(N3CCCC3)c([N+](=O)[O-])c2)cccc1-c1nc2ccccc2s1` gave B2AR arrestin 0%, DRD3 antagonist -51*, mIDH1 inhibitor 8%, D3 ag -32 and Integrin act MD -11%.
Screening O=C(CNc1cc(S(=O)(=O)N2CCOCC2)ccc1N1CCCC1)Nc1ccc(Cl)cc1F returned DRD3 antagonist 24, mIDH1 inhibitor -1%, D3 ag 5 and Integrin act MD 11%.
Screening CC1CCN(CCC(=O)N2CCCc3c2c(=O)oc2ccc(O)cc32)CC1 returned B2AR arrestin 1%, DRD3 antagonist -63*, mIDH1 inhibitor 1%, D3 ag -8 and Integrin act MD -12%[7.66 µM].
Screening COc1ccc(C(=O)N/N=C/c2sc(N3CCOCC3)nc2-c2ccccc2)cc1OC returned B2AR arrestin 0%, DRD3 antagonist 18, mIDH1 inhibitor -2%, D3 ag 4 and Integrin act MD 16%.
CCCC[C@@H]1C=C(C(=O)O)[C@H](c2ccc(Cl)cc2)N1S(=O)(=O)c1ccc(C)cc1 was read as B2AR arrestin -1%, DRD3 antagonist 13, mIDH1 inhibitor 4%[38.3 µM], D3 ag -1 and Integrin act MD 0%.
`CCCS(=O)(=O)c1c(S(=O)(=O)CCC)c2cc(C(C)(C)C)ccn2c1C(=O)c1ccc(C)cc1` gave mIDH1 inhibitor -1% and D3 ag 0.
For O=C(OCCN1CCCCC1)c1cccc(Cl)c1 the results were B2AR arrestin 0%, DRD3 antagonist -102*, mIDH1 inhibitor 0%, D3 ag -6 and Integrin act MD -53%.
For CCOC(=O)C1=CCN(S(=O)(=O)c2ccc(C)cc2)[C@H]1c1ccccc1Cl the results were DRD3 antagonist 10 and D3 ag 6.
`O=C(O)c1ccc2c(c1)C(=O)N([C@H](Cc1c[nH]c3ccccc13)C(=O)O)C2=O` gave B2AR arrestin 0%.
`CCN(CC)CCOC(=O)c1ccc(NC(=O)CCCN2C(=O)/C(=C\c3cccs3)SC2=S)cc1` gave B2AR arrestin -1%, DRD3 antagonist -109*, mIDH1 inhibitor -1%, D3 ag -24 and Integrin act MD -61%.
For O=C(O)[C@H](CC(=O)N1C[C@H]2CCCC[C@H]2C1)Cc1ccccc1 the results were D3 ag -1.
Screening c1ccc(C(c2ccccc2)c2noc(CN3CCC(c4ccncc4)CC3)n2)cc1 returned B2AR arrestin 0%, DRD3 antagonist -22, mIDH1 inhibitor 7%, D3 ag 52* and Integrin act MD 0%.
`Cc1ccc(NC(=O)CCS(=O)(=O)c2ccc(Br)s2)c(Br)c1` gave mIDH1 inhibitor -27% and D3 ag 4.
O=c1[nH]c(C(F)(F)F)nc2ccccc12 was read as B2AR arrestin 0%, DRD3 antagonist -60*, mIDH1 inhibitor -2%, D3 ag -7 and Integrin act MD -18%.
CC(=O)Nc1ccc(NC(=O)C2(C)Cc3c(-c4ccccc4)ccnc3O2)cc1 (configuration not stated) was read as DRD3 antagonist -113* and D3 ag -4.
C=CCc1ccccc1OCCSc1nc(-c2cccs2)nc2cc(=O)[nH]n12 was read as mIDH1 inhibitor inconclusive and D3 ag 5.
COc1ccc(C(=S)N2CCN(C)CC2)cc1Br was read as B2AR arrestin -1%, DRD3 antagonist 0, mIDH1 inhibitor 2%, D3 ag -10 and Integrin act MD 8%.
Screening CC(C)(C)NS(=O)(=O)c1cccc(S(=O)(=O)c2cccc(S(=O)(=O)NC(C)(C)C)c2)c1 returned B2AR arrestin -1%, DRD3 antagonist -122*, mIDH1 inhibitor 11%, D3 ag -10 and Integrin act MD -47%.
COc1ccc(CC(=O)Nc2cc(C)on2)cc1OC was read as B2AR arrestin 0%, DRD3 antagonist 7, mIDH1 inhibitor 0%, D3 ag -11 and Integrin act MD 2%.
Screening Cc1ccc(C)c(N2CCN(C(=O)c3cccn3-c3nnc(N4CCCCC4)s3)CC2)c1 returned mIDH1 inhibitor -14% and D3 ag -4.
Screening Fc1ccc(OCCCCCN2CCCC2)cc1 returned B2AR arrestin 0%, DRD3 antagonist -17, mIDH1 inhibitor 2%, D3 ag -25 and Integrin act MD -12%.
`CCOCCn1ccc2c(OCC(=O)Nc3cccc([N+](=O)[O-])c3)cccc2c1=O` gave mIDH1 inhibitor 9% and D3 ag -6.
For O=C(c1ccc(Cl)cc1)C1CCN(Cc2ccccc2)CC1 the results were B2AR arrestin -1%, DRD3 antagonist -114*, mIDH1 inhibitor 14%, D3 ag -19 and Integrin act MD -8%.
Screening c1ccc(CN2CCc3[nH]c4ccccc4c3C2)cc1 returned DRD3 antagonist -97*, mIDH1 inhibitor -1%, D3 ag -11 and Integrin act MD -11%.
`COc1ccc(CCn2c3c(c(=O)[nH]c2=O)C(NC(=O)c2ccccc2F)(C(F)(F)F)C(=O)N3)cc1OC` (configuration not stated) gave mIDH1 inhibitor 15% and D3 ag 8.
For COc1cc(N)c(Cl)cc1C(=O)N[C@H]1CCN(CCCOc2ccc(F)cc2)C[C@H]1OC the results were B2AR arrestin 1%, DRD3 antagonist -77*, mIDH1 inhibitor 0% and D3 ag -93.

Screening data deposited in PubChem by National Center for Advancing Translational Sciences (NCATS).
